Hits are enriched below; roughly 10% of the tested compounds scored in any of these assays.
BAZ2B block: qHTS Assay for Inhibitors of BAZ2B | AID 504333, 2011 | Potency, µM (titrated, usually from 114 µM), for the others: at the top dose activity change, negative = inhibition, usual class: inhibitors | Bromodomain adjacent to zinc finger domain protein 2B (Homo sapiens), Q9UIF8 | hit rate 4.4% among 360,000 | AlphaScreen BAZ2B-H3K14Ac peptide displacement; note: potency is the fitted concentration of half-maximal effect; % is set by controls: 0 for no effect and ±100 for the full control effect; nearly all actives have a fitted effect of over 60% in size
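Complex of BAZ2B and biotin-H3K14Ac (50 nM apiece) forms over 30 min at RT, then faces library compounds up to 110 uM for another 30 min; AlphaScreen beads added, 20 min dark incubation, luminescence read.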
HP1b binding inh: HTS for Inhibitors of HP1-beta Chromodomain Interactions with Methylated Histone Tails; hit rate 0.56% among 390,000; AID 540317, 2011; Potency, µM (highest dose often 114 µM), inactives show at the highest dose activity change, negative = inhibition, most hits filed as inhibitors; Chromobox protein homolog 1 (Homo sapiens), P83916; AlphaScreen HP1-beta / biotin-H3K9me3 peptide binding; note: potency is the fitted concentration of half-maximal effect; nearly all actives have a fitted effect of over 70% in size
Target sequence (P83916 whole entry, looked up): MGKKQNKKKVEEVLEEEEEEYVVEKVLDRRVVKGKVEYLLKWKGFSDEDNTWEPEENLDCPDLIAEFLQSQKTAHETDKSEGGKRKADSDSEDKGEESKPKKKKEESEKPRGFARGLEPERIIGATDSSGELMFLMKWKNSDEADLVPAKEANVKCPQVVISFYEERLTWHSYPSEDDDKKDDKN
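Compound inhibition of the preformed complex between 50 nM HP1-beta and 50 nM biotinylated H3K9me3 peptide was read by AlphaScreen. Buffer was PBS pH 7.4 with 0.01% Tween-20. Incubations ran 30 min at room temperature, with 10 ug/mL donor/acceptor beads.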
G9a block: qHTS Assay for Inhibitors of Histone Lysine Methyltransferase G9a; G9a H3K9 monomethylation, AlphaScreen, 2 h; hit rate 8.8% among 350,000; Potency, µM (top dose mostly 102 µM), without a hit: at the highest dose activity, negative = inhibition, actives largely listed as inhibitors; Histone-lysine N-methyltransferase EHMT2 (Homo sapiens), Q96KQ7; note: potency is the fitted concentration of half-maximal effect; % is set by controls: 0 for no effect and ±100 for the full control effect; nearly all actives have a fitted effect of over 75% in size
Target sequence (Q96KQ7 913-1193 limits assumed): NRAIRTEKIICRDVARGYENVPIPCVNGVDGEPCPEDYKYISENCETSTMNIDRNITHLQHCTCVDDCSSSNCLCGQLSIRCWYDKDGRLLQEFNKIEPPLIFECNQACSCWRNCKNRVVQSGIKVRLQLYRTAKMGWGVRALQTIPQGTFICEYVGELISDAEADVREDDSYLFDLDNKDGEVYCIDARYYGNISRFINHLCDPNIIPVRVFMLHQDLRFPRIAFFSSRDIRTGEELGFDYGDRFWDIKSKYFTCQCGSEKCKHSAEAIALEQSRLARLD
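Using a bead-based AlphaScreen, monomethylated H3K9 product from 2 h room-temperature reactions (G9a 20 nM, peptide 500 nM, SAM 20 uM) was detected with 0.5 ug/mL rabbit anti-H3K9me1 antibody.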
CtBP-E1A inh: qHTS Assay for Inhibitors of the CtBP/E1A Interaction; AID 651724, 2012; activity change, % (concentration not given with the values); AlphaScreen GST-E1A/His-CtBP binding, 1536-well; active compounds read low; CtBP / adenovirus E1A interaction (AlphaScreen); hit rate 0.49% among 340,000; in the data active = activity change below about -65%; inconclusive = mostly about -30% to -63%; note: % is set by controls: 0 for no effect and ±100 for the full control effect
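Protein mix (5X: 125 nM each GST-E1A, His-CtBP) was incubated with pinned compound 2 h at 37 deg C in dark, in 50 mM Tris pH 8.0 buffer with 300 mM NaCl. Glutathione donor and nickel acceptor beads followed; AlphaScreen signal read after 1 h.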
Six1-Eya2 inh: qHTS Assay for Inhibitors of the Six1/Eya2 Interaction | AlphaScreen GST-Six1/His-Eya2 binding, biochemical; active compounds read low | hit rate 0.56% among 360,000 | activity change, % (no concentration beside the values) | Homeobox protein SIX1 (Homo sapiens) + Protein phosphatase EYA2 (Homo sapiens), …; in the data active = activity change below about -65%; inconclusive = mostly about -30% to -63%; note: % is set by controls: 0 for no effect and ±100 for the full control effect
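AlphaScreen with GST-Six1 and His-Eya2 (5X mix: 250 nM and 500 nM), glutathione donor and nickel acceptor beads; buffer 50 mM Tris pH 8.0, 300 mM NaCl, 1 mM TCEP; 1 h at 37 C in the dark.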
JMJD2A Tudor: qHTS Assay for Inhibitors of JMJD2A-Tudor Domain; AlphaScreen JMJD2A-Tudor / H3K4me3 peptide binding; Potency, µM (highest dose often 114 µM), without a hit: top-dose activity change, negative = inhibition, most hits filed as inhibitors; hit rate 4.4% among 390,000; Lysine-specific demethylase 4A (Homo sapiens), O75164; AID 504339, 2011; note: potency is the fitted concentration of half-maximal effect; % is set by controls: 0 for no effect and ±100 for the full control effect; nearly all actives have a fitted effect of over 50% in size
Numbers without * were called inactive; ? = inconclusive; . = no result shown; [ ] = remark or other dose. Unless noted, calls come from the whole dose curve; as a rule, active = well fitted inhibition curve with a large enough effect; inconclusive = small, poorly fitted or top-dose-only effect; inactive = no such curve, though single readings can be large or run the other way.

SMILES | BAZ2B block | HP1b binding inh | G9a block | CtBP-E1A inh | Six1-Eya2 inh | JMJD2A Tudor
COc1ccc(C2(c3ccc(OC)cc3)NC(=O)N(CC(=O)Nc3ccc(N4CCOCC4)cc3)C2=O)cc1 | ? | ? | 40µM* | -2 | -27 | ?
O=C1CCC(=O)N1OCCOc1ccc2c(c1)CCC2 | 10% | 41% | -28%[12.7 µM] | -4 | 0 | -8%
O=C(/C=C/c1ccco1)Nc1ccc(F)cc1 | ? | ? | -24%[12.7 µM] | . | . | ?
O=C(C1CCN(C2CCN(C/C=C/c3ccccc3)CC2)CC1)N1CCOCC1 | -15% | 28% | 2% | -8 | 3 | -17%
COc1cccc(CNC(=O)CN(C)S(=O)(=O)c2ccc3[nH]c4c(c3c2)CCCC4)c1 | -34% | -2% | 13µM* | . | . | ?
O=C1CCCC2=C1C(c1ccc(O)c(O)c1)Nc1ccc3ccccc3c12 (configuration not stated) | . | ? | . | 1 | -3 | 28µM*
O=C/C(=C\Nc1ccc(Cl)cn1)c1nc2ccccc2o1 | -9% | 7% | ? | 0 | -7 | 13µM*
CCCSC1=C(C#N)C(c2ccc(O)c(OC)c2)CC(=O)N1 (configuration not stated) | 10% | 35% | 50µM* | -1 | -5 | -6%
CCc1ccccc1NC(=O)Cn1c(=O)n(Cc2ccco2)c(=O)c2ccccc21 | -14% | 21% | ? | . | . | -5%
O=C(CNc1ccccc1)N/N=C/c1c(O)ccc2ccccc12 | -1% | 24% | -13% | ? | -22 | -15%
CC(=O)OCCCN(C)CC/C=C1/c2ccccc2CSc2ccccc21 | . | 27% | . | -10 | -15 | -18%
CC(Oc1cccc(F)c1)C(=O)Nc1ccc(N2CCOCC2)cc1 (configuration not stated) | -1% | 30% | ? | -8 | -1 | -19%
O=C(CN1CCCN(Cc2ccc(F)cc2)S1(=O)=O)NCc1ccccc1Cl | -2% | 38% | ? | . | . | 12%
CCOC(=O)c1c(NC(=O)c2cc(=O)c3ccc(C)cc3o2)sc(C)c1C | 1% | 27% | -3%[59 µM] | . | . | -15%
Cc1cc[n+](Cc2ccc([N+](=O)[O-])cc2)cc1 | -9% | 11% | 45µM* | -2 | 14 | -12%
COC(=O)c1sccc1S(=O)(=O)N1CCN(c2ccc(C(C)=O)cc2)CC1 | -17% | -16% | -1%[59 µM] | . | . | -19%
C/C(=C\C=C(C#N)C#N)c1cc(C#N)c(N)o1 | 25µM* | ? | 20µM* | -24 | ? | ?
Cc1ccc(-c2c(C(=O)Nc3ccccc3C)c(C)[nH]c(=S)c2C#N)o1 | 79µM* | 5% | -130% | . | 0 | -4%[11.4 µM]
Cc1cnc(CN2CCCC(C(=O)c3ccc4c5c(cccc35)CC4)C2)[nH]1 (configuration not stated) | ? | ? | ? | 0 | -18 | 50µM*
O=C(Cn1c(=O)n(-c2ccccc2)c(=O)c2c3c(sc21)CCCC3)Nc1cccc(F)c1 | 0% | 31% | 2%[59 µM] | . | . | 4%
CC(C)C1=CC(=Nc2ccc(S(N)(=O)=O)cc2)C=C(C(C)C)C1=O | 45µM* | ? | . | -6 | -13 | 56µM*
COc1ccccc1C(=O)Nc1cc2c(cc1N1CCCCC1)n(C)c(=O)n2C | ? | -23% | -32%[59 µM] | . | . | ?
O=C(CN1CCN(CCN2C(=O)c3cccc4cccc(c34)C2=O)CC1)c1ccc(Cl)cc1 | -34% | . | 7.9µM* | . | . | .
O=C(Cn1cc(S(=O)(=O)c2ccccc2)c(=O)c2cc3c(cc21)OCO3)Nc1ccccc1 | -33% | 29% | -31%[59 µM] | . | . | -13%
Cc1c(C(=O)N(Cc2nnc(-c3ccccc3Cl)o2)C2CC2)oc2ccccc12 | 4% | 67% | 30%[12.7 µM] | . | -4 | -4%
SMILES | BAZ2B block | HP1b binding inh | G9a block | CtBP-E1A inh | Six1-Eya2 inh | JMJD2A Tudor
O=C1C2CC=C(Cl)CC2C(=O)N1CN(Cc1ccco1)CN1C(=O)C2CC=C(Cl)CC2C1=O (configuration not stated) | 50µM* | 32% | 50µM* | 7 | 24 | -25%
CC(C)(C)C1=CC(=O)C(N2CCOCC2)=CC1=O | 50µM* | ? | ? | -12 | -4 | -34%
CCN(CC)c1ccc(NS(=O)(=O)c2cc3[nH]c(=O)c(=O)[nH]c3cc2C)c(C)c1 | 50µM* | -29% | 14µM* | . | . | 45µM*
O=C1CSC(=S)N1N=Cc1ccccc1O | . | ? | . | -2 | -90* | 18µM*
CCc1ccccc1NC(=O)C(CC)Sc1ncnc2c1sc1ccccc12 (configuration not stated) | -2% | -3% | 15%[59 µM] | . | . | -6%
CCOc1ccc(CCNC(=O)Cn2nnc(-c3ccccc3Cl)n2)cc1OCC | -12% | 19% | -4%[59 µM] | . | . | 3%
COc1cc(OC)c(NC(=O)Cn2c(=O)c(C(F)(F)F)nc3ccccc32)cc1Cl | -1% | 13% | -1%[59 µM] | . | . | -17%
CCOc1ccccc1NC(=O)CN1C(=O)COc2ccc(S(=O)(=O)N3CCCCCC3)cc21 | -25% | 29% | -3%[59 µM] | . | . | -8%
O=C(Nc1nn[nH]n1)c1cccc(Oc2ccccc2)c1 | 12% | 30% | 40µM* | 0 | 13 | ?
CCCCN(C(=O)c1cccc(-n2cccc2)c1)c1c(N)n(Cc2ccccc2)c(=O)[nH]c1=O | 45µM* | . | 11%[0.501 µM] | . | . | .
O=c1[nH]c(=S)[nH]c2sccc12 | -29% | ? | 10µM* | -4 | 14 | 3.5µM*
COc1ccc(/C=C/C(=O)Nc2cc(S(=O)(=O)N3CCCCC3)ccc2N2CCCCC2)cc1OC | 4% | 35% | 4%[59 µM] | 2 | 0 | -17%
Cc1ccc(C2C(C(=O)c3sc(C)nc3C)=C(O)C(=O)N2CCN2CCOCC2)o1 (configuration not stated) | -33% | 4% | 35µM* | 5 | 10 | ?
OC(CNCC(c1ccco1)N1CCCCC1)c1ccccc1 (configuration not stated) | 50µM* | -56% | 2.2µM* | -2 | 4 | 1.1µM*
Cc1c(C(=O)N2CCOCC2)oc2c1-c1nn(CC(=O)NCc3cccc(Cl)c3)cc1CC2 | ? | 10% | -9%[59 µM] | . | . | ?
Cc1ccc(C)c(NC(=O)C2CCN(c3nn4c(=O)cc(C)nc4s3)CC2)c1 | 3% | 33% | 30%[59 µM] | . | . | -5%
COc1ccc(Cc2nc(-c3cccs3)no2)cc1OC | 0% | 36% | 50µM* | 7 | 1 | -2%
CCC(=O)N1CCc2cc(Br)cc(S(=O)(=O)Nc3ccccc3C(=O)OC)c21 | -2% | 40% | 17%[59 µM] | . | . | 1%

Bioassay records: PubChem BioAssay, National Center for Advancing Translational Sciences (NCATS)
